Assay results from PubChem BioAssay (NCATS).
Results filed as inconclusive are left out. Unmarked numbers belong to inactive results. Calls of active or inactive are those of the source. Calls come from the whole dose curve; as a rule, active = well fitted inhibition curve with a large enough effect; inconclusive = small, poorly fitted or top-dose-only effect; inactive = flat fitted curve, though single readings scatter.

Legend:
Assay in all cases: Cytotoxic Profiling of Annotated Libraries Using Quantitative High-Throughput Screening (AID 1296008); note: nearly all actives have a fitted effect of over 60% in size
Conditions in all cases: Five cell lines viability, CellTiter-Glo ATP luminescence, 48-72 h; max response: active compounds read low
CRL-7250 = normal cell line; tested on: CRL-7250
How it was run: (§1)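 Cells exposed to compounds for 48 or 72 hr at 37 degrees Celsius. Viability read as ATP-coupled luminescence with CellTiter-Glo after 10 min at room temperature.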

HEK293 = tested on: HEK293
How it was run: as §1

KB-3-1 = tested on: KB-3-1
How it was run: as §1
% is set by controls: 0 for no effect and ±100 for the full control effect; potency is the fitted concentration of half-maximal effect.

## C/C(=C\CCC(C)CCO)C(=O)O[C@@H]1[C@@H](O)[C@H](OC2OC=C(C(=O)O)C3CCC(C)(O)C23)O[C@H](CO)[C@H]1O (stereo partly drawn)
CRL-7250
  outcome: inactive
HEK293
  max response: 0.262%
KB-3-1
  outcome: inactive

## COc1ccc(C2(O)c3ccccc3NC(=O)C2O)cc1 (stereo not drawn)
CRL-7250
  max response: 0.154%
HEK293
  max response: -5.12%
KB-3-1
  outcome: inactive

## CCCCc1nc2cc(/C=C/C(=O)NO)ccc2n1CCN(CC)CC
CRL-7250
  Potency: 5800 nM (active)
HEK293
  Potency: 1840 nM (active)
KB-3-1
  Potency: 1460 nM (active)

## Cc1[nH]nc(C(F)(F)F)c1Cc1sc2c(c1C(=O)N1C[C@](C)(O)CO1)c(=O)n(C)c(=O)n2C(C)C
CRL-7250
  max response: -0.426%
HEK293
  Potency: 51.7 nM (active)
KB-3-1
  max response: 1.3%

## CC(C)C[C@H](CC(=O)NO)C(=O)N[C@H](C(=O)N[C@@H](C)C(=O)NCCN)C(C)(C)C
CRL-7250
  outcome: inactive
HEK293
  max response: -1.44%
KB-3-1
  outcome: inactive

## COC(=O)CC1CC(c2ccc(O)cc2)=NO1 (stereo not drawn)
CRL-7250
  max response: -3.02%
HEK293
  max response: 0.726%
KB-3-1
  max response: -14.5%

## OC1CCC(Nc2ncc3nc(Nc4c(F)cc(F)cc4F)n([C@H]4CCOC4)c3n2)CC1 (stereo partly drawn)
CRL-7250
  max response: -2.71%
HEK293
  outcome: inactive
KB-3-1
  outcome: inactive

## CC(O)/C=C/C1OC(=O)CC1Nc1ccc(C(=O)O)cc1 (stereo not drawn)
CRL-7250
  max response: -10.3%
HEK293
  max response: -8.85%
KB-3-1
  max response: 5.7%

## CC(C)Oc1ccc(C(=O)NC(CNC(=O)CN(C)C)Cc2ccc(-c3cn4cccc(C(C)O)c4n3)cc2)cc1Cl (stereo not drawn)
CRL-7250
  max response: -25.1%
HEK293
  Potency: 206 nM (active)
KB-3-1
  Potency: 146 nM (active)

## CCN1CCN(Cc2ccc(NC(=O)Nc3ccc(Oc4cc(NC)ncn4)cc3)cc2C(F)(F)F)CC1
CRL-7250
  Potency: 25900 nM (active)
HEK293
  max response: -109%
KB-3-1
  Potency: 6510 nM (active)

## O=C(O)CC(=O)OC[C@H]1O[C@@H](Oc2ccc3c(c2)OC[C@H]2c4cc5c(cc4O[C@@H]32)OCO5)[C@H](O)[C@@H](O)[C@@H]1O
CRL-7250
  max response: -24.1%
HEK293
  outcome: inactive
KB-3-1
  max response: -2.44%
